From PubChem BioAssay (NCI)
Compounds without any hit were thinned out: in the full panel of roughly 83,000, 20% have a hit.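 The endpoint reported here, percent growth, reads 100 for growth as untreated, 0 for no net growth and -100 for all cells dead.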

Legend:
Test in all cases: NCI-60 one-dose screen, 48 h (100 = growth as untreated, 0 = no growth, -100 = all killed); active = growth percent below 10; inactive = the rest
[1] = system: NCI-H23 lung; conditions: 10 µM unless noted
[2] = system: NCI-H226 lung; conditions: 10 µM unless noted
[3] = system: NCI-H322M lung; conditions: 10 µM unless noted
[4] = system: HOP-62 NSCLC; conditions: 10 µM unless noted
[5] = system: NCI-H460 lung; conditions: 10 µM unless noted
[6] = system: HOP-92 NSCLC; conditions: 10 µM unless noted
[7] = system: NCI-H522 lung; conditions: 10 µM unless noted
[8] = system: A549/ATCC NSCLC; conditions: 10 µM unless noted
[9] = system: 786-0 renal; conditions: 10 µM unless noted
[10] = system: COLO 205 colon; conditions: 10 µM unless noted
[11] = system: DU-145 prostate; conditions: 10 µM unless noted
[12] = system: K-562 leukemia; conditions: 10 µM unless noted
[13] = system: MALME-3M melanoma; conditions: 10 µM unless noted
[14] = system: MDA-MB-231 breast; conditions: 10 µM unless noted
[15] = system: RXF 393 renal; conditions: 10 µM unless noted
[16] = system: SF-268 CNS; conditions: 10 µM unless noted
[17] = system: SF-295 CNS; conditions: 10 µM unless noted
[18] = system: SF-539 CNS; conditions: 10 µM unless noted
[19] = system: UACC-257 melanoma; conditions: 10 µM
[20] = system: M14 melanoma; conditions: 10 µM unless noted

Measured: growth

O=C(NCCCN1CCN(CCCNC(=O)C2CCCCC2)CC1)C1CCCCC1
inactive: [1] 111% | [2] 105% | [3] 91.9% | [4] 94.7% | [5] 101% | [6] 70.5% | [7] 95% | [8] 101% | [9] 96.5% | [10] 104% | [11] 110% | [12] 92.7% | [13] 94% | [14] 108% | [15] 119% | [16] 104% | [17] 84.5% | [18] 96.7% | [19] 97.1% | [20] 98.6%

Cc1cc(N/C=c2\sc3ncnn3c2=O)no1
inactive: [1] 91.6% | [2] 108% | [3] 81.5% | [4] 103% | [5] 105% | [6] 92.2% | [7] 90.8% | [8] 107% | [9] 100% | [10] 112% | [11] 93.7% | [12] 98.5% | [13] 87.3% | [14] 102% | [15] 113% | [16] 90.1% | [17] 99% | [18] 107% | [19] 105% | [20] 92.8%

COc1ccc(-n2cnc3c(sc4ncc(Cl)cc43)c2=O)cc1
inactive: [1] 93.4% | [2] 97.8% | [3] 45.7% | [4] 96.9% | [5] 49.1% | [6] 42.9% | [7] 93.3% | [8] 67% | [9] 76.8% | [10] 113% | [11] 83.6% | [12] 87.9% | [13] 88.2% | [14] 113% | [15] 106% | [16] 65.8% | [17] 44.2% | [18] 91.6% | [19] 90.8% | [20] 105%

Cc1sc(N=Nc2ccc(N(C)C)cc2)[n+]([O-])c1C
inactive: [1] 98.4% | [2] 92.6% | [3] 94.5% | [4] 106% | [5] 99.3% | [6] 74.7% | [7] 98.4% | [8] 100% | [9] 103% | [10] 104% | [11] 102% | [12] 121% | [13] 91.2% | [14] 96.2% | [15] 79.7% | [16] 95.7% | [17] 106% | [18] 100% | [19] 105% | [20] 99.8%

COc1ccc(/C=C/C(=O)c2ccc(NC(=O)CN3CCN(c4cc5c(cc4F)c(=O)c(C(=O)O)cn5C4CC4)CC3)cc2)cc1
inactive: [1] 99.6% | [2] 94.8% | [3] 96.1% | [4] 98.2% | [5] 112% | [6] 90.6% | [7] 111% | [8] 96.8% | [9] 89.8% | [10] 120% | [11] 126% | [12] 104% | [13] 94.5% | [14] 96.2% | [15] 98.4% | [16] 113% | [17] 95.3% | [18] 108% | [19] 96.5% | [20] 96.9%

COc1cc(Cn2c(SCCC(=O)Nc3ccc(F)cc3)nc3ccccc3c2=O)cc(OC)c1OC
inactive: [1] 90.5% | [2] 79% | [3] 81.1% | [4] 82.7% | [5] 96.8% | [6] 55.1% | [7] 53.8% | [8] 83.5% | [9] 90.5% | [10] 95.8% | [11] 101% | [12] 70.8% | [13] 91.7% | [14] 65.9% | [15] 74.3% | [16] 80.9% | [17] 88.2% | [18] 84.2% | [19] 93.2% | [20] 93%
